This is one part of a sample in which hits are shown more often than they occur.
TSHR agonist = TSH receptor (human) agonism; P16473; HEK293-CNG-TSHR cells (CNG channel as cAMP sensor), membrane potential dye, cAMP; Potency, µM (highest dose often 57.1 µM), hits mostly activators; 0.48% of 73,000 active; AID 926; active = well fitted activation curve with a large enough effect in the main read-out, with a control signal flat, not every such curve was filed as active; inconclusive = small, poorly fitted or top-dose-only effect, or a change in a side signal; inactive = no such curve, though single readings can be large or run the other way; reference of the percent scale not stated here;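 note: the control signal comes from parental cells without the receptor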
Target sequence (P16473 whole entry, looked up): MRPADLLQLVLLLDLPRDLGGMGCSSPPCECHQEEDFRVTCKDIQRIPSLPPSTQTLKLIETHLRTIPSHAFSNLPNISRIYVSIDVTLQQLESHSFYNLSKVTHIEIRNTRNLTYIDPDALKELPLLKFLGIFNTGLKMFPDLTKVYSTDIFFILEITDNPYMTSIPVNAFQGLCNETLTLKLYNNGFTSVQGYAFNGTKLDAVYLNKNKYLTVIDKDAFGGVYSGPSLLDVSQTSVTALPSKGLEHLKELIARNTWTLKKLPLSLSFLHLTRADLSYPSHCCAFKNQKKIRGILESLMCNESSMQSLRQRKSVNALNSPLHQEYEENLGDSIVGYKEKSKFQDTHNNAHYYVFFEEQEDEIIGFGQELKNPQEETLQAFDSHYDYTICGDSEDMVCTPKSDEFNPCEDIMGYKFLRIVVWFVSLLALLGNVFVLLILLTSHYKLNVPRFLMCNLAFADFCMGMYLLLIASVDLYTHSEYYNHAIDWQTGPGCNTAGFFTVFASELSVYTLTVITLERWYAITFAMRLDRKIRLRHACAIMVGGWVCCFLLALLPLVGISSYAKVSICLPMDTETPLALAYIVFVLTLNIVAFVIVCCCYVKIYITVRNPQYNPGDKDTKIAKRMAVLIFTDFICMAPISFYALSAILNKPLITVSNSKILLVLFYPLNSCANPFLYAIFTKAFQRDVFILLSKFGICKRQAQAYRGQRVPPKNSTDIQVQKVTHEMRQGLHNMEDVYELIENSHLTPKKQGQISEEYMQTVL
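HEK 293 cells stably expressing TSHR and a modified CNG channel, with CNG-only parental cells as counterscreen, were preloaded 60 min at room temperature with membrane potential dye containing 100 uM RO 20-1724. Compound exposure was 30 min, and depolarization was read as fluorescence at 590 nm.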
HEK293 cAMP ctrl = parental HEK293 cAMP activation (counter-screen); parental HEK293 CNG cAMP sensor, membrane potential fluorescence; AID 938; 2.5% of 73,000 active; Potency, µM (top dose mostly 57.1 µM), actives largely listed as activators; note: nearly all actives have a fitted effect of over 55% in size
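Parental HEK 293 cells stably expressing a modified CNG channel (no TSHR) report cAMP rise as membrane depolarization. Membrane potential dye with 100 uM RO 20-1724 was loaded for 60 min at room temperature, then compound added for 30 min; fluorescence read at 590 nm.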
Imprint erasure = genomic imprint erasure induction; mouse ES Peg3-LacZ reporter, beta-gal luminescence, 40 h; Potency, µM (series often up to 60.7 µM), usual class: activators; 0.02% of 110,000 active; AID 1948
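Each well holds 300 Peg3LacZ-Neo (maternal) female ES cells incubated 40 h at 37C, 5% CO2. LacZ is measured by BetaGlo luminescence, with AC50 and maximum efficacy derived from dose-response curves.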
Each line names hits and unclear results; the compound was inactive in the other large screens. Unless noted, calls come from the whole dose curve; as a rule, active = well fitted activation curve with a large enough effect; inconclusive = small, poorly fitted or top-dose-only effect; inactive = no such curve, though single readings can be large or run the other way.

O=C(O)[C@H](C1NCCS1)N1Cc2ccccc2C1 (some centres undefined)	none (no result: TSHR agonist, HEK293 cAMP ctrl)
COC(=O)[C@@]1(C)C=C[C@@H](Cc2ccccc2)N1C(=O)c1ccccc1	TSHR agonist inconclusive, HEK293 cAMP ctrl 20µM
Fc1ccc(C(c2ccc(F)cc2)N2CCN(C/C=C\c3ccccc3)CC2)cc1	none
Cc1nc(N2CCCC2)c2c(C(=O)Nc3cccc(Cl)c3C)c(C)oc2n1	none (no result: TSHR agonist, HEK293 cAMP ctrl)
COc1cccc(Cn2c(CNS(=O)(=O)c3ccc4c(c3)CCCC4)nc3cccnc32)c1	none (no result: TSHR agonist, HEK293 cAMP ctrl)
C=CCn1c(SCC(=O)N2CCN(C(=O)c3ccco3)CC2)nc2sc(CC)cc2c1=O	none
CCCOc1nc2c(c(=O)n(C)c(=O)n2C)n1Cc1cccc2ccccc12	TSHR agonist inconclusive, HEK293 cAMP ctrl 32µM
CN1CCN(c2oc(COc3ccc(-c4ccccc4)cc3)nc2C#N)CC1	TSHR agonist inconclusive, HEK293 cAMP ctrl inconclusive
CCOC(=O)Cn1c(=O)oc2cc(S(=O)(=O)N3CCN(c4cccc(C)c4)C(C)C3)ccc21 (centres undefined)	none (no result: TSHR agonist, HEK293 cAMP ctrl)
O=C(NC1CCCC1)C(c1cccs1)N(CC1CCCO1)C(=O)Cc1cccs1 (centres undefined)	TSHR agonist inconclusive, HEK293 cAMP ctrl 0.32µM
CCC(=O)N[C@@H]1Cc2ccccc2[C@@H](c2ccccc2)C1	TSHR agonist inconclusive, HEK293 cAMP ctrl 20µM
Cn1c(SCc2c(Cl)cccc2Cl)nnc1-c1cccs1	TSHR agonist inconclusive, HEK293 cAMP ctrl 12.6µM
COc1cccc(Nc2ncc3nc(C)c(=O)n(CCC#N)c3n2)c1	none (no result: Imprint erasure)
CCCCOC(=O)C1=C(C)Nc2ncnn2C1c1cccc(OC)c1 (centres undefined)	none
COCCNc1nc2c(c(=O)n(C)c(=O)n2C)n1Cc1cccc(C)c1	none
Cc1cc(C)c2[nH]c(=O)c(CN(Cc3ccco3)C(=O)C3CCCO3)cc2c1 (centres undefined)	none
COc1ccc(-n2nc(C(=O)N3CCCCC3C)c3c4ccccc4n(C)c3c2=O)cc1Cl (centres undefined)	none (no result: TSHR agonist, HEK293 cAMP ctrl)
O=C(NCC(=O)N(Cc1ccc(F)cc1)C(C(=O)NC1CCCC1)c1ccco1)c1ccco1 (centres undefined)	TSHR agonist inconclusive, HEK293 cAMP ctrl 16µM
COc1cccc(-c2nn3c(=O)cc(CN4CCN(S(=O)(=O)c5ccc(C)cc5)CC4)nc3s2)c1	none (no result: TSHR agonist, HEK293 cAMP ctrl)
COc1ccc2oc(=O)cc(CN3CCN(C(=O)c4ccccc4Br)CC3)c2c1	none (no result: TSHR agonist, HEK293 cAMP ctrl)
CCOC(=O)c1nnn(-c2nonc2N)c1CNc1ccccc1	none
Cc1ccc(CSc2nnc(-c3cccs3)n2C)cc1	none
COc1ccc(CCNC(=O)c2cnn(-c3cccc(C)c3)c2C2CCN(C(=O)OC(C)(C)C)CC2)cc1OC	none (no result: TSHR agonist, HEK293 cAMP ctrl)
COc1ccc(CCNC(=O)CCc2c(C)nc3c4cccnc4nn3c2C)cc1OC	none (no result: TSHR agonist, HEK293 cAMP ctrl)
CCOc1cc(C(=O)OCc2ccc(C(=O)OC)o2)cc(Br)c1OC	TSHR agonist inconclusive, HEK293 cAMP ctrl 31.6µM
Cn1c(C(=O)N(Cc2ccccc2)Cc2cccs2)cc2sccc21	TSHR agonist inconclusive, HEK293 cAMP ctrl 16µM
Cc1ccc(CCNC(=O)C2CCN(S(=O)(=O)c3ccc4c(c3)CCC(=O)N4)CC2)cc1	none
COc1cccc(NC(=O)/C(C#N)=C/c2c(C)n(Cc3ccccc3)c3ccccc23)c1	none (no result: TSHR agonist, HEK293 cAMP ctrl)
CCn1c(C(=O)NCc2ccccn2)cc2sccc21	none (no result: Imprint erasure)
C=CCn1c(SCC(=O)Nc2cc(C)c(Cl)cc2OC)nnc1-c1ccco1	TSHR agonist inconclusive, HEK293 cAMP ctrl 25µM
C=CCn1c(SCC(=O)Nc2cc(C)ccc2OC)nnc1-c1ccco1	none
CCC(C)NC(=O)CSc1nc2c(sc3ccccc32)c(=O)n1CCc1ccccc1 (centres undefined)	none (no result: TSHR agonist, HEK293 cAMP ctrl)
Cc1ccc(C)c(OCCCC(=O)Nc2ccc(N3CCOCC3)cc2)c1	none
COc1ccccc1N1CCN(C(c2ccc(Cl)cc2)c2nnnn2C(C)(C)C)CC1 (centres undefined)	TSHR agonist inconclusive, HEK293 cAMP ctrl 2µM
CCC(C)(C)n1nnnc1C(c1ccc(C)cc1)N1CCN(Cc2cccnc2)CC1 (centres undefined)	none
